# Experiments:
# Experiment in all cases: DAPPL (digital affinity profiling via proximity ligation, sequencing); 10 mM Tris-HCl pH 7.5, 50 mM NaCl, 1 mM DTT, 4% glycerol, room temperature, 30 min; GST-TFs on glutathione beads, 16-mer random dsDNA library, 0.1% formaldehyde crosslink after washing; high values mean tight binding
# FLI1 = target: T1, FLI1 (Homo sapiens, UniProt Q01543 1-452); conditions: protein: recombinant; tags: N-terminal GST; dsDNA, one strand shown
# T1 sequence: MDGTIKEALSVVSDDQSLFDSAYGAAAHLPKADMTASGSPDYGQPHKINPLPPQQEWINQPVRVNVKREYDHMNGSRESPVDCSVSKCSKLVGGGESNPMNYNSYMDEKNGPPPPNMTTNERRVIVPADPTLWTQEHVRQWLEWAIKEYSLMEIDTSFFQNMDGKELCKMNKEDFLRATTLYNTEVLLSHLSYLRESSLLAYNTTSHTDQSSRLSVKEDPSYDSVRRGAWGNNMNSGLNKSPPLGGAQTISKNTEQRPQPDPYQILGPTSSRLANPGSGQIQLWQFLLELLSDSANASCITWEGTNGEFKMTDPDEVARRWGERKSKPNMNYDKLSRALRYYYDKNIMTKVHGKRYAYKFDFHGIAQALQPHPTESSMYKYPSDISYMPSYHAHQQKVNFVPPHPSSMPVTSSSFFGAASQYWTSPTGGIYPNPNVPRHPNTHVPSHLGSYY
# Summary of the method: (§1)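 Beads coated with glutathione captured GST-fused human transcription factors that had been expressed in yeast, and the factors were then given DNA barcodes and pooled with a tag-only sample. The pools were incubated with 200 nmole of a random double-stranded 16-mer DNA library in Tris/NaCl/DTT/glycerol buffer for 30 min at room temperature, washed, crosslinked with 0.1% formaldehyde and proximity-ligated with BsaI/T4 ligase at 37 °C for 1 h. PCR amplification and Illumina NextSeq500 sequencing came last. Binding signal is each hexamer's read frequency for a factor divided by its frequency for the tag-only sample.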
# ELK1 = target: T2, ELK1 (Homo sapiens, UniProt P19419 1-428); conditions: protein: recombinant; tags: N-terminal GST; dsDNA, one strand shown
# T2 sequence: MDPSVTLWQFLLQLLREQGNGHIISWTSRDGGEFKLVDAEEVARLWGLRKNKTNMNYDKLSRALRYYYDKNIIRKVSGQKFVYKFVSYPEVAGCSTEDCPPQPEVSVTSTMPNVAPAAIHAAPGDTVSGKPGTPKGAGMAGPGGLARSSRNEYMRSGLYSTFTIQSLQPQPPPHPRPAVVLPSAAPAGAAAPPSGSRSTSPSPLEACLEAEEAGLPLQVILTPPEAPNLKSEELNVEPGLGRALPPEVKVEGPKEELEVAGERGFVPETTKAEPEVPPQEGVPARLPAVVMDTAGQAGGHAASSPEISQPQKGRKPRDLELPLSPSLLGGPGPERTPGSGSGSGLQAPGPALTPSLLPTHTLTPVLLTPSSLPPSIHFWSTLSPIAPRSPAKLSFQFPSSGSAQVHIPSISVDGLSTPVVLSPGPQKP
# Summary of the method: as §1
# GABPA = target: T3, GABPA (Homo sapiens, UniProt Q06546 1-454); conditions: protein: recombinant; tags: N-terminal GST; dsDNA, one strand shown
# T3 sequence: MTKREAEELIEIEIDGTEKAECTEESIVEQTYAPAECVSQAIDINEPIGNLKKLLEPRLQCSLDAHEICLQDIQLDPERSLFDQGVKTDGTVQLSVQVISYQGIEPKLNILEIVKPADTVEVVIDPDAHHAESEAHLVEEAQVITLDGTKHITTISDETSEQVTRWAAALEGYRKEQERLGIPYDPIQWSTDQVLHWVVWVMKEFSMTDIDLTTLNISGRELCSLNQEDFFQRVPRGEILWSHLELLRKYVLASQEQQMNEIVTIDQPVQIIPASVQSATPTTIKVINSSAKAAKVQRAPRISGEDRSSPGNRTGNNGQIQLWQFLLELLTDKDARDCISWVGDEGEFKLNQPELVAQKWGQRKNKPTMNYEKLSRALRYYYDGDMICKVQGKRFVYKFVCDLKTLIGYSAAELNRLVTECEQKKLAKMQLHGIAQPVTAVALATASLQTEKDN
# Summary of the method: as §1
# ERG = target: T4, ERG (Homo sapiens, UniProt P11308 1-479); conditions: protein: recombinant; tags: N-terminal GST; dsDNA, one strand shown
# T4 sequence: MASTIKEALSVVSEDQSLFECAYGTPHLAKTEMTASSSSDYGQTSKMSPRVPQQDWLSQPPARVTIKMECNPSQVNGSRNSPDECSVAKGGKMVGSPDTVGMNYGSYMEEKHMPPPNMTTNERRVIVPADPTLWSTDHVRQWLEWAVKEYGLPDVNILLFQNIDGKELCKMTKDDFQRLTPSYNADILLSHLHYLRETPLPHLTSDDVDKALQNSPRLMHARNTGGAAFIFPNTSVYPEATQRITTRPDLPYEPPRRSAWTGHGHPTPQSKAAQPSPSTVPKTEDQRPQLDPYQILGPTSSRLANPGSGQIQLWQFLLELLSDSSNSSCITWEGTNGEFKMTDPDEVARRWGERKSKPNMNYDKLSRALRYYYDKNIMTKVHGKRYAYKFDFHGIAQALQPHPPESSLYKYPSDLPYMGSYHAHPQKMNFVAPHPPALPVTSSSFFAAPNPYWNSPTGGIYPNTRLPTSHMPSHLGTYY
# Summary of the method: as §1
# ELF1 = ELF1 (Homo sapiens, UniProt P32519 1-619); conditions: protein: recombinant; tags: N-terminal GST; dsDNA, one strand shown
# Summary of the method: as §1
# EHF = target: T5, EHF (Homo sapiens, UniProt Q9NZC4 1-300); conditions: protein: recombinant; tags: N-terminal GST; dsDNA, one strand shown
# T5 sequence: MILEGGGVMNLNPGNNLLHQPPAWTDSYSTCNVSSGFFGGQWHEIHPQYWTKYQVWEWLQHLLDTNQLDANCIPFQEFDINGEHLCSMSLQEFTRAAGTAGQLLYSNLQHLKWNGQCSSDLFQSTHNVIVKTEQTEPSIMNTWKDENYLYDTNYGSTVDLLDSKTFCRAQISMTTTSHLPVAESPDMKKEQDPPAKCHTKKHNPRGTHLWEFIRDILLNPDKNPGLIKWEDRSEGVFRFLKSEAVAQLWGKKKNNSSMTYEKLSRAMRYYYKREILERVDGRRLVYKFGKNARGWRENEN
# Summary of the method: as §1
# SPI1 = SPI1 (Homo sapiens, UniProt P17947 1-270); conditions: protein: recombinant; tags: N-terminal GST; dsDNA, one strand shown
# Summary of the method: as §1
# SPIB = SPIB (Homo sapiens, UniProt Q01892 1-262); conditions: protein: recombinant; tags: N-terminal GST; dsDNA, one strand shown
# Summary of the method: as §1
# ELK3 = target: T6, ELK3 (Homo sapiens, UniProt P41970 1-407); conditions: protein: recombinant; tags: N-terminal GST; dsDNA, one strand shown
# T6 sequence: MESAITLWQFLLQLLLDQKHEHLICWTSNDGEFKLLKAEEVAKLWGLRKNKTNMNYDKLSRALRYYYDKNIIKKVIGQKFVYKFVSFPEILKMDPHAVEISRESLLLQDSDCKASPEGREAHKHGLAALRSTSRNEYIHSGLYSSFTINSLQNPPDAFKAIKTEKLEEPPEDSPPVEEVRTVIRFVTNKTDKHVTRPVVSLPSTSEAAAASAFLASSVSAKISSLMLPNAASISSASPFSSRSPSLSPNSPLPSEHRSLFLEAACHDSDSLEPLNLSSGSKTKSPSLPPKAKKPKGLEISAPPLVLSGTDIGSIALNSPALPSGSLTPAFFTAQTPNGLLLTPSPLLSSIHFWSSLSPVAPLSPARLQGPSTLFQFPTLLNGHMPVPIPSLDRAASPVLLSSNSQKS
# Summary of the method: as §1
# FEV = target: T7, FEV (Homo sapiens, UniProt Q99581 1-238); conditions: protein: recombinant; tags: N-terminal GST; dsDNA, one strand shown
# T7 sequence: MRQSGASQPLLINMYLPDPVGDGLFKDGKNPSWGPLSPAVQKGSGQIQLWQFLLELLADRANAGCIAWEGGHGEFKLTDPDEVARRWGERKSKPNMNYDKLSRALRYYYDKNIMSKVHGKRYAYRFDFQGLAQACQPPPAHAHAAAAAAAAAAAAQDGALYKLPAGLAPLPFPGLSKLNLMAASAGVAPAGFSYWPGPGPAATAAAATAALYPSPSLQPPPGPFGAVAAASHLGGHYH
# Summary of the method: as §1
# ETV5 = ETV5 (Homo sapiens, UniProt P41161 1-510); conditions: protein: recombinant; tags: N-terminal GST; dsDNA, one strand shown
# Summary of the method: as §1
# HSF1 = HSF1 (Homo sapiens, UniProt Q00613 1-529); conditions: protein: recombinant; tags: N-terminal GST; chain copies: 3; dsDNA, one strand shown
# Summary of the method: as §1
# SPIC = target: T8, SPIC (Homo sapiens, UniProt Q8N5J4 1-248); conditions: protein: recombinant; tags: N-terminal GST; dsDNA, one strand shown
# T8 sequence: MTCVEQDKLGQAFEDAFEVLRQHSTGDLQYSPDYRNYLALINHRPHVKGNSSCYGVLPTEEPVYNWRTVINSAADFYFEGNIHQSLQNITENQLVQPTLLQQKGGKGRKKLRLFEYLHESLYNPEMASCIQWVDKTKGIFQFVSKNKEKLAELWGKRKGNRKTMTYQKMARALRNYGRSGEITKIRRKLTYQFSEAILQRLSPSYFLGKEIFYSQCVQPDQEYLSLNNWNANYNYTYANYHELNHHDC
# Summary of the method: as §1
# ELF4 = ELF4 (Homo sapiens, UniProt Q99607 1-663); conditions: protein: recombinant; tags: N-terminal GST; dsDNA, one strand shown
# Summary of the method: as §1
# ELK4 = target: T9, ELK4 (Homo sapiens, UniProt P28324-2 1-405); conditions: protein: recombinant; tags: N-terminal GST; dsDNA, one strand shown
# T9 sequence: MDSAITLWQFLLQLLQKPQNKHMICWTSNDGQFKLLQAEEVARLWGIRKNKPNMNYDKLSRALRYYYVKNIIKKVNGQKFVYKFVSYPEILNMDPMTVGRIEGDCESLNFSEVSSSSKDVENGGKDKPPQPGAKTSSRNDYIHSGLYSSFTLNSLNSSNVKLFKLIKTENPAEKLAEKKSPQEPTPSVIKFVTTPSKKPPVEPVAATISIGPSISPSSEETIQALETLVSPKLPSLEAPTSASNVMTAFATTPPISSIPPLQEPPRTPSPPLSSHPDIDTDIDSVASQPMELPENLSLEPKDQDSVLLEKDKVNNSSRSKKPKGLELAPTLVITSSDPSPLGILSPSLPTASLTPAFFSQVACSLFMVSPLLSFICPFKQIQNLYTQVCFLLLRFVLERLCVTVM
# Summary of the method: as §1
# ETV2 = target: T10, ETV2 (Homo sapiens, UniProt O00321 1-342); conditions: protein: recombinant; tags: N-terminal GST; dsDNA, one strand shown
# T10 sequence: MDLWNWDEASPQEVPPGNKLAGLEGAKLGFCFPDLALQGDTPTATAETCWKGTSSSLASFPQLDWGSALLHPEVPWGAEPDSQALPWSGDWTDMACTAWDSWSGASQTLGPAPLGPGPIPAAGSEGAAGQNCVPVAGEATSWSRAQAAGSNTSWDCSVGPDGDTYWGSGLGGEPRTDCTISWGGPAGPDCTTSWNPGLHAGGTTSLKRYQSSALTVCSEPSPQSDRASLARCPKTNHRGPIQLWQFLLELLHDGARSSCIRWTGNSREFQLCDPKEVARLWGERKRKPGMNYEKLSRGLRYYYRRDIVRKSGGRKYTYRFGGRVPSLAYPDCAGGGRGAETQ
# Summary of the method: as §1
# ELF3 = target: T11, ELF3 (Homo sapiens, UniProt P78545 1-371); conditions: protein: recombinant; tags: N-terminal GST; dsDNA, one strand shown
# T11 sequence: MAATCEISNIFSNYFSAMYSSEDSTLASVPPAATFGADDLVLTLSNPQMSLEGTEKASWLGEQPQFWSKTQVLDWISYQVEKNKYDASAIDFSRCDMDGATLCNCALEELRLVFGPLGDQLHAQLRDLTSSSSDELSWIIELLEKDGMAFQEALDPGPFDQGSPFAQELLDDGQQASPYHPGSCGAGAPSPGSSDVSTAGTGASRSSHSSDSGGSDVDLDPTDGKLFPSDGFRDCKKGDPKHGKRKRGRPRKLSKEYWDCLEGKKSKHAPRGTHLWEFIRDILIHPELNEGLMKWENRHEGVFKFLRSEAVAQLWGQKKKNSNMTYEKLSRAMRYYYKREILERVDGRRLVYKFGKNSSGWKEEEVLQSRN
# Summary of the method: as §1
# CRX = CRX (Homo sapiens, UniProt O43186 1-299); conditions: protein: recombinant; tags: N-terminal GST; dsDNA, one strand shown
# Summary of the method: as §1
# ETV1 = ETV1 (Homo sapiens, UniProt P50549 1-477); conditions: protein: recombinant; tags: N-terminal GST; dsDNA, one strand shown
# Summary of the method: as §1
# Chain of ETV1 (P50549 whole entry): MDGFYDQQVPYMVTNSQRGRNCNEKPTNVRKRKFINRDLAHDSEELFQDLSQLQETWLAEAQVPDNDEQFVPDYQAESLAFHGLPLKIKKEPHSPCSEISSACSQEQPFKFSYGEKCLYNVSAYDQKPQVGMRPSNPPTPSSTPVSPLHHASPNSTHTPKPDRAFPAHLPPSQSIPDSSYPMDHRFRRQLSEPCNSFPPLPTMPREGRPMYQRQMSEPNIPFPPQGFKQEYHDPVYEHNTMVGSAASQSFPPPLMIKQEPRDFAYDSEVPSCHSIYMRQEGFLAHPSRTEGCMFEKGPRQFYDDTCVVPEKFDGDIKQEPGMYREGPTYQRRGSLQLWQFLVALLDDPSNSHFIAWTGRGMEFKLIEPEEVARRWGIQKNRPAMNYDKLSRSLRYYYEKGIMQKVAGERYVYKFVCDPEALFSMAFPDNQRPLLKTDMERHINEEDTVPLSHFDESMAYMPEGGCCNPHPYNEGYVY
# Chain of ELF4 (Q99607 whole entry): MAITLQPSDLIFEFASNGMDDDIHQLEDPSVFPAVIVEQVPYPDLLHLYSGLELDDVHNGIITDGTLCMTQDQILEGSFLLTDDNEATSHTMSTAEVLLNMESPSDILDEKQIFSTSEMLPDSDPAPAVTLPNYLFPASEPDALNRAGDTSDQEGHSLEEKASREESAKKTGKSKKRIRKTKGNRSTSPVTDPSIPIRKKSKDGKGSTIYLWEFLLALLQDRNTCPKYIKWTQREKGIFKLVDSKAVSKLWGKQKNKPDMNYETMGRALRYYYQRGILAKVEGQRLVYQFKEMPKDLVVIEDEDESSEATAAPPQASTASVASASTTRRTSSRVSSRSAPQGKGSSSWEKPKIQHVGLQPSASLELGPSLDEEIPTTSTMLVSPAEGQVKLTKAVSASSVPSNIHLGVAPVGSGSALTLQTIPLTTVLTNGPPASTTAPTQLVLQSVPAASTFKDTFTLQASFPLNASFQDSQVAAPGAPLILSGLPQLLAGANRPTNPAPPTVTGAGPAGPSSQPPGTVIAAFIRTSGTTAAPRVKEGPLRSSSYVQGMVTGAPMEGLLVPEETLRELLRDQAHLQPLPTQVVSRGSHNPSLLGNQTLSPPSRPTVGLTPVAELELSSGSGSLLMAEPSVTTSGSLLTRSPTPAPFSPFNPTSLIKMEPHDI
# Chain of ETV5 (P41161 whole entry): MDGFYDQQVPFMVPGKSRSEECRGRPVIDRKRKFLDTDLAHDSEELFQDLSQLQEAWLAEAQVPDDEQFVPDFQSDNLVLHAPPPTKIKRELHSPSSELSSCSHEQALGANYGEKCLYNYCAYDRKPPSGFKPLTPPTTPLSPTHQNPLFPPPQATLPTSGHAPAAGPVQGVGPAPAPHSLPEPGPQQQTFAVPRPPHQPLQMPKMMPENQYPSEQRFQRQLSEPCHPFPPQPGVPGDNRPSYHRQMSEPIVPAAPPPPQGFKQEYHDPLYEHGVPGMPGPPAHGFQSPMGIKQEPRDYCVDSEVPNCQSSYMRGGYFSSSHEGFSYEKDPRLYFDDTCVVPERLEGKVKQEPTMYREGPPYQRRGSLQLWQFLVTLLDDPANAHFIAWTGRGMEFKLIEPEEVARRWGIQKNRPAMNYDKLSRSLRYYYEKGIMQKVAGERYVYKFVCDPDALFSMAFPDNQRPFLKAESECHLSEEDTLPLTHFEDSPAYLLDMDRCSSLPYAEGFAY
# Chain of HSF1 (Q00613 whole entry): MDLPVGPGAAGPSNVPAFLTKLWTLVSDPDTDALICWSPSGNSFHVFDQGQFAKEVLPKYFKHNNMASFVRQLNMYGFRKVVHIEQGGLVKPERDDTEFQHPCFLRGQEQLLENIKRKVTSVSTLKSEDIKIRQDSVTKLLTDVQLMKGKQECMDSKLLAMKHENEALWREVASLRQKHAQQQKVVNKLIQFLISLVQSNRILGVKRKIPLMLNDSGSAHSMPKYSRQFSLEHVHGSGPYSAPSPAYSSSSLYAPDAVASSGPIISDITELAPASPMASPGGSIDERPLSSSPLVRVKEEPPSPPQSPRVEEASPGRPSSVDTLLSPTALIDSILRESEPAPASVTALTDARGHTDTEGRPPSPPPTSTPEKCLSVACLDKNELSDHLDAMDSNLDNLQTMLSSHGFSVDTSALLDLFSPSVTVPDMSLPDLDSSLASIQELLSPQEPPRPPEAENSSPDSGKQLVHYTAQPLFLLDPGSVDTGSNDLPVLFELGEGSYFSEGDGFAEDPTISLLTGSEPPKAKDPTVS
# Chain of SPIB (Q01892 whole entry): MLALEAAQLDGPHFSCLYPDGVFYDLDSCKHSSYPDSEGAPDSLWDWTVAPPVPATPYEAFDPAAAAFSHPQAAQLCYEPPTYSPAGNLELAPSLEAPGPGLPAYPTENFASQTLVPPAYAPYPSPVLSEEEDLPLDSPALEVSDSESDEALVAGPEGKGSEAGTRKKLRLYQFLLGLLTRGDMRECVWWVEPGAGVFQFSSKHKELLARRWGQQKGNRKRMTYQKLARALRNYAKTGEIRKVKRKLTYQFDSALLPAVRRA
# Chain of CRX (O43186 whole entry): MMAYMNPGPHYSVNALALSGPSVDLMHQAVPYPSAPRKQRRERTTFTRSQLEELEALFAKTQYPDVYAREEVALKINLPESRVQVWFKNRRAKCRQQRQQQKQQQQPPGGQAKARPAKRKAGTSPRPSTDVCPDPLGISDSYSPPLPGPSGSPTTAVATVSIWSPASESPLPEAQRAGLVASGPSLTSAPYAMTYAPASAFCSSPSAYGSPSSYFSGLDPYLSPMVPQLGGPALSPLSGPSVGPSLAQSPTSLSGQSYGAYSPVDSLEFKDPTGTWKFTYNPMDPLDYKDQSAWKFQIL
# Chain of ELF1 (P32519 whole entry): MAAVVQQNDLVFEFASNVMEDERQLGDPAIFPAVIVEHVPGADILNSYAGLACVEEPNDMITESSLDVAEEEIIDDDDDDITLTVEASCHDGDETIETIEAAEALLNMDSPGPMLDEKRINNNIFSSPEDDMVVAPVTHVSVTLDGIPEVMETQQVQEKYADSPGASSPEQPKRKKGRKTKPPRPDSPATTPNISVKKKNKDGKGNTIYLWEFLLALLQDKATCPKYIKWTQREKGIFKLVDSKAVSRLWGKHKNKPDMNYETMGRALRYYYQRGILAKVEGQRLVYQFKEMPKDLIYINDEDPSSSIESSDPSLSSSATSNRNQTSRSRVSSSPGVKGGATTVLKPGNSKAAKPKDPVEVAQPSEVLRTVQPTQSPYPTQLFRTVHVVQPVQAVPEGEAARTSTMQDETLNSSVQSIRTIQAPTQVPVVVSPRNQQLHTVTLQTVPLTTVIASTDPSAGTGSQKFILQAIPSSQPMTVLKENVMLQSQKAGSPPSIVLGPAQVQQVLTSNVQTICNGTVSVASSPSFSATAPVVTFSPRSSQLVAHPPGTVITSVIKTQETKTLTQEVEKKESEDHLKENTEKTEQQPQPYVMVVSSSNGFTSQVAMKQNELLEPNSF
sequence,measurement,setting,value
TCGACT,binding signal,FLI1,"1.33 fold enrichment (6-mer frequency, TF over GST control)"
same,binding signal,ELK1,"1.34 fold enrichment (6-mer frequency, TF over GST control)"
same,binding signal,GABPA,"1.3 fold enrichment (6-mer frequency, TF over GST control)"
same,binding signal,ERG,"1.35 fold enrichment (6-mer frequency, TF over GST control)"
same,binding signal,ELF1,"1.43 fold enrichment (6-mer frequency, TF over GST control)"
same,binding signal,EHF,"1.39 fold enrichment (6-mer frequency, TF over GST control)"
same,binding signal,SPI1,"1.42 fold enrichment (6-mer frequency, TF over GST control)"
same,binding signal,SPIB,"1.39 fold enrichment (6-mer frequency, TF over GST control)"
same,binding signal,ELK3,"1.47 fold enrichment (6-mer frequency, TF over GST control)"
same,binding signal,FEV,"1.42 fold enrichment (6-mer frequency, TF over GST control)"
same,binding signal,ETV5,"1.35 fold enrichment (6-mer frequency, TF over GST control)"
same,binding signal,HSF1,"1.57 fold enrichment (6-mer frequency, TF over GST control)"
same,binding signal,SPIC,"1.41 fold enrichment (6-mer frequency, TF over GST control)"
same,binding signal,ELF4,"1.51 fold enrichment (6-mer frequency, TF over GST control)"
same,binding signal,ELK4,"1.52 fold enrichment (6-mer frequency, TF over GST control)"
same,binding signal,ETV2,"1.33 fold enrichment (6-mer frequency, TF over GST control)"
same,binding signal,ELF3,"1.49 fold enrichment (6-mer frequency, TF over GST control)"
same,binding signal,CRX,"1.36 fold enrichment (6-mer frequency, TF over GST control)"
same,binding signal,ETV1,"1.38 fold enrichment (6-mer frequency, TF over GST control)"

# From publication PMC7862700, “An all-to-all approach to the identification of sequence-specific readers for epigenetic DNA modifications on cytosine”
